# Assay results: PubChem BioAssay AID624305 (National Center for Advancing Translational Sciences (NCATS), 2012)
# Results filed as inconclusive are left out. A number with no mark means an inactive call. Active and inactive are the calls of the source. The call rests on the fitted dose curve; in most records, active means well fitted activation curve with a large enough effect; inconclusive means small, poorly fitted or top-dose-only effect; inactive means no such curve, though single readings can be large or run the other way.
# Test: qHTS assay for re-activators of p53 using a Luc reporter: Hit Validation; further: nearly all actives have a fitted effect of over 75% in size; on activation: 0% is about no effect
# Details: p53-responsive luciferase reporter cells, luminescence, H1299 line expressing heat-sensitive Ala138Val p53; series mostly up to 46.1 µM; activation: at the top concentration
# In short: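 H1299 (p53-null) cells stably carrying p53-A138V and a BP100-luciferase reporter, 1000 cells/well, treated 24 h at 37 deg C. Compounds at several concentrations, 1:5 dilution; nocodazole control; luminescence read after 10 min with detection reagent.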
# Potency means the concentration at half of the fitted maximal effect.
SMILES,activation,Potency
O=C(CSc1nnc(-c2ccc(F)cc2)c2ccccc12)Nc1ccccc1,30.7%,–
CC(=O)N/C(=C/c1ccc2c(c1)OCO2)C(=O)Nc1ccccc1,2.08%,–
N/C(=N\OC(=O)c1cc(Cl)ccc1Cl)c1ccccn1,–,0.92 µM (active)
O=C(Nc1ccc(NC(=O)C2CCCCC2)cn1)c1ccco1,–,2.59 µM (active)
C=Cc1ccc(Cn2c(=O)n(CCCOC)c(=O)c3sccc32)cc1,-8.85%,–
O=c1c2ccccc2oc2ccc(-c3ccc4cc[nH]c4c3)cc12,–,0.411 µM (active)
CCCCCCC[C@@H](C/C=C/CCC(=O)N(C)C/C(=C/Cl)C/C(=C\C(=O)N1CC(OC)=CC1=O)OC)OC,–,5.8 µM (active)
O=C(/C=C/c1ccccc1)NC1CCSC1=O (stereo not drawn),23.4% [at 9.22 µM],–
O=C(NN=C1CCCCCC1)c1cccs1,12.5% [at 9.22 µM],–
Cc1cc(C(=O)Cn2nnc3ccccc3c2=O)c(C)n1Cc1cccs1,–,0.259 µM (active)
Cc1ccc(NC(=O)/C=C/c2ccc([N+](=O)[O-])s2)c(C)c1,–,2.91 µM (active)
CC(=O)c1ccc(NC(=O)CCc2nnc3ccc(NCc4ccco4)nn23)cc1,–,11.6 µM (active)
Cc1cc(C)c2nc(NNC(=O)c3ccc(S(=O)(=O)N4CCCC(C)C4)cc3)sc2c1 (stereo not drawn),-83.9%,–
OC1(C2(O)CC(c3ccccc3)ON2)CCCCC1 (stereo not drawn),-85.4%,–
CC(C)C(=O)NC(c1cccs1)c1cc([N+](=O)[O-])c2cccnc2c1O (stereo not drawn),-2.08%,–
Cn1c(C(=O)Nc2ccc3c(c2)OCCO3)cc2sccc21,–,5.8 µM (active)
Nc1nc2ccc(N3CCOCC3)cc2s1,34.4%,–
CCCCCCC1CC(/C(C)=N\NC(N)=O)OC1=O (stereo not drawn),-6.77%,–
Cc1cc(C)nc(CC(N)=O)n1,-13%,–

SMILES,activation,Potency
COc1cc(C(=O)NCCc2cn3ccc(C)cc3n2)cc(OC)c1OC,13.6% [at 9.22 µM],–
CC(C)(C)c1ccc(NC(=O)COC(=O)c2ccc(NS(=O)(=O)c3ccc(F)c(F)c3)cc2)cc1,-88%,–
COc1ccccc1NC(CC(=O)c1ccccc1)C(=O)OCC(=O)c1ccc(C)c(C)c1 (stereo not drawn),–,0.291 µM (active)
Cc1cc(F)ccc1NC(=O)Nc1ccc2c(c1)OCO2,15.1%,–
Brc1ccc(-c2nc3ccccc3s2)s1,–,3.26 µM (active)
COc1ccccc1-c1nc(-c2ccc(Br)o2)no1,–,0.366 µM (active)
Cc1ccc2nc(-c3ccc(NC(=O)COC(=O)c4cncc(Br)c4)cc3)sc2c1,–,0.146 µM (active)
CC(C)CC(NC(=O)C1CCC(=O)N1)C(=O)NC(CC(C)C)C(=O)N1CCCC1C(N)=O (stereo not drawn),-19.8%,–
Cc1ccc(C(=O)CN2C(=O)NC3(CCCCC3C)C2=O)s1 (stereo not drawn),-5.21%,–
CC(=O)Nc1ccc(Nc2cc(C)nc3c(-c4ccccc4)cnn23)cc1,–,0.116 µM (active)
COc1ccc(-n2cc(-c3ccccc3)[nH]c2=S)cc1,–,11.6 µM (active)
Cc1c(/C(O)=C2/C(=O)C(=O)N(CCN3CCOCC3)C2c2cccs2)cnn1-c1ccccc1 (stereo not drawn),–,8.2 µM (active)
CC(=O)N1CCN(C(=O)COC(=O)COc2c(C)cc(C)cc2C)CC1,16.7%,–
C=CCn1c(P(C)(=O)O)nc2ccccc21,-10.4%,–
O=C(Nc1cccc(O)c1)C(=O)Nc1ccccn1,–,2.31 µM (active)
Cc1ccc2nc(-c3ccc(NC(=O)CN4C(=O)c5ccccc5C4=O)cc3)sc2c1,–,5.17 µM (active)
O=C(Cc1ccccc1)Nc1ccc(NC(=O)c2cccnc2)cc1,12%,–
CN(C(=O)CSc1nnc(-c2ccco2)o1)C1CCCCC1,-86.5%,–
S=C(Nc1ccccc1)Nc1nc2ccccc2n1CCOc1ccc(Br)cc1,-11.5%,–
